This is part of a sample that, as a whole, favours compounds with a hit. Of some 83,000 tested, about 20% had one in any assay.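 A percent growth of 40 corresponds to 60% growth inhibition; 0 means no net growth; -100 means all cells died. Active threshold: below 10.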 Unmarked numbers belong to inactive results. Activity calls are given as the source filed them.

The test system of the first assay is MCF7 breast. Kind of assay: NCI-60 one-dose screen, 48 h (100 = growth as untreated, 0 = no growth, -100 = all killed). Particulars: 10 µM unless noted.
Take `O=c1oc2ccccc2cc1-c1csc(N=Nc2c(O)[nH]c3ccc(Cl)cc23)n1`: the growth was 93.5%.
Still for that read-out and setting: the same measure for `COc1cc2nc(SCc3cc(OC)c(OC)c(OC)c3)n(-c3ccccc3OC)c(=O)c2cc1OC`: 77%; for `COc1ccc(-c2nc3sccn3c2/C=C/C(=O)c2cc(OC)c(OC)c(OC)c2)cc1OC`: 4.93% (active); for `COC(=O)c1c2c(c(C)[n+]([O-])c1C)C(=O)C=C(NCc1ccc(F)c(Cl)c1)C2=O`: -61.9% (active).
With `O=C(N/N=C/c1ccc(F)cc1)c1[nH]c2ccc(I)cc2c1-c1ccccc1`, the growth was 14.3%.
Regarding `Cc1nc2cc(Nc3nc(Nc4ccc(F)cc4)nc(N4CCCC4)n3)ccc2n1Cc1ccccc1`, the growth was 3.05% (active).
Turning to `COc1cc2oc(-c3ccc(O)cc3)cc(=O)c2c(O)c1I`, the growth is 79%.
As for `COC(=O)c1c2c(c(C)[n+]([O-])c1C)C(=O)C=C(NCc1ccc(Cl)cc1)C2=O`, the growth is -63.2% (active).
Consider `Cc1nc2cc(Nc3nc(Nc4ccc(F)cc4)nc(N4CCN(C)CC4)n3)ccc2n1Cc1ccccc1`, for which the growth was 17.9%.
Consider `COc1ccc(OC)c2ncccc12`, for which the growth was 84.8%.
The same measure, in the same setting: the same measure for `COc1ccc(S(=O)(=O)ON=C2C=C(C)C(=O)C(C)=C2)cc1`: 64%.
On to `O=C(COc1cccc(/C=C2\COc3ccccc3C2=O)c1)c1ccccc1`, for which the growth is 7.63% (active).
With `Oc1cccc(Nc2nc(-c3ccccn3)cs2)c1`, the growth was 84.1%.
On to `O=C1c2c(c3c4cc(Br)ccc4[nH]c3c3ccc4ccccc4c23)C(=O)N1O`, for which the growth was 43.3%.
Regarding `C=CC[P+](c1ccccc1)(c1ccccc1)c1ccccc1`, the growth is 27.2%.
With `COC(=O)c1c2c(c(C)[n+]([O-])c1C)C(=O)C=C(NCc1cccc(Cl)c1)C2=O`, the growth is -61.3% (active).
Consider `COc1ccc(-c2[nH]ncc2Nc2cc(OC)c(OC)c(OC)c2)cc1`, for which the growth is 23.1%.
For `COc1ccc(-c2nc(Nc3ccc(F)cc3)nc(Nc3ccc4c(c3)nc(C)n4Cc3ccccc3)n2)cc1`, the growth is 22.6%.
The same measure, in the same setting: the same measure for `O=C(N/N=C(\CS(=O)(=O)c1ccccc1)c1cc2ccccc2oc1=O)c1ccccc1`: 102%; for `COc1ccc(C(=O)C2=CC(=O)C(=O)C2)cc1OC`: 95.9%.
`COc1ccc(C(=O)COc2cccc(/C=C3\CSc4ccc(C)cc4C3=O)c2)cc1`: the growth was 30.9%.
Regarding `Cc1ccc(S(=O)(=O)N2C/C(=C\c3cc(F)cc(F)c3)C(=O)/C(=C/c3cc(F)cc(F)c3)C2)cc1`, the growth is -75.4% (active).
On to `Nc1nc(N)c(N=Nc2c(Br)cc(S(N)(=O)=O)cc2Br)c(N)n1`, for which the growth was 68.6%.
As for `Cc1ccc(-c2c3c(N)c4c(nc3nc3c2c(C)nn3-c2ccccc2)CCCC4)cc1`, the growth was 94.2%.
With `COc1cc(-c2nc3ccccc3o2)cc(CN2CCN(c3ccccc3)CC2)c1O`, the growth is 60.6%.
As for `Cc1cccc2c(=O)c3c(sc12)c(NCCNCCO)nc1ccccc13`, the growth was -69% (active).
Turning to `COC(=O)c1c2c(c(C)[n+]([O-])c1C)C(=O)C=C(NCc1cccc(OC)c1)C2=O`, the growth was -65.4% (active).
The same measure, in the same setting: the value for `COc1ccc(-c2csc3c2-n2cccc2C3=O)cc1O` was 5.97% (active); that for `COc1ccc(-c2c(-c3cc4c(c(OC)c3OC)OCO4)noc2N)cc1` was 19.7%; that for `O=C(N/N=C(\CS(=O)(=O)c1ccccc1)c1cc2cc(Br)ccc2oc1=O)c1ccccc1` was 98.2%.
In the case of `Cn1c(=O)c2c(-c3ccccc3F)n(-c3ccc4c(c3)OCO4)cc2n(C)c1=O`, the growth was 94.5%.
Turning to `CN(C)C(=S)SCN1C(=O)c2ccc([N+](=O)[O-])cc2S1(=O)=O`, the growth is 97.4%.
With `Cc1nn(-c2ccccc2)c2nc3nc4c(c(N)c3c(-c3ccc(Cl)cc3)c12)CCCC4`, the growth is 97.8%.
Take `COc1cc(CNCCN2C(=O)c3ccc4c5c(ccc(c35)C2=O)C(=O)N(CCNCc2cc(OC)c(OC)c(OC)c2)C4=O)cc(OC)c1OC`: the growth was -59.4% (active).
As for `O=C(O)c1ccccc1Oc1cc(-c2ccco2)nc(OCCBr)n1`, the growth was 101%.
On the same count and under the same terms, the same measure for `COc1cc(-c2ccc3cc(OC)c(OC)c(OC)c3c2)cc(OC)c1OC`: 49.4%.
`COc1cccc(-c2ccc3c(c2)C2CCN(Cc4ccccc4)C3C2)c1` (configuration not stated): the growth is 60.1%.
Consider `COc1ccc(OC2=CC(=O)c3ccc(C)nc3C2=O)cc1`, for which the growth was 72.4%.
Regarding `CC(=O)OC[C@]1(C)C=C2C(=O)[C@](C)(O)C3(CC3)C(C)=C2[C@H]1OC(C)=O`, the growth was 57.1%.

For the next assay, the system named is HCT-116 colon. Described as above. As to conditions: 10 µM unless noted.
With `O=c1oc2ccccc2cc1-c1csc(N=Nc2c(O)[nH]c3ccc(Cl)cc23)n1`, the growth was 107%.
In the case of `COc1ccc(-c2nc3sccn3c2/C=C/C(=O)c2cc(OC)c(OC)c(OC)c2)cc1OC`, the growth was 7.36% (active).
On to `COC(=O)c1c2c(c(C)[n+]([O-])c1C)C(=O)C=C(NCc1ccc(F)c(Cl)c1)C2=O`, for which the growth is -48.6% (active).
Turning to `O=C(N/N=C/c1ccc(F)cc1)c1[nH]c2ccc(I)cc2c1-c1ccccc1`, the growth was 14.8%.
Same read-out and setting: the same measure for `Cc1nc2cc(Nc3nc(Nc4ccc(F)cc4)nc(N4CCCC4)n3)ccc2n1Cc1ccccc1`: -79.3% (active); for `COC(=O)c1c2c(c(C)[n+]([O-])c1C)C(=O)C=C(NCc1ccc(Cl)cc1)C2=O`: -19.9% (active); for `Cc1nc2cc(Nc3nc(Nc4ccc(F)cc4)nc(N4CCN(C)CC4)n3)ccc2n1Cc1ccccc1`: -16.3% (active).
For the compound `COc1ccc(OC)c2ncccc12`, the growth was 100%.
Regarding `COc1ccc(S(=O)(=O)ON=C2C=C(C)C(=O)C(C)=C2)cc1`, the growth is 44.9%.
Turning to `O=C(COc1cccc(/C=C2\COc3ccccc3C2=O)c1)c1ccccc1`, the growth was 3.67% (active).
Same read-out and setting: the value for `Oc1cccc(Nc2nc(-c3ccccn3)cs2)c1` was 97.1%.
For the compound `O=C1c2c(c3c4cc(Br)ccc4[nH]c3c3ccc4ccccc4c23)C(=O)N1O`, the growth is 83.6%.
For `C=CC[P+](c1ccccc1)(c1ccccc1)c1ccccc1`, the growth was 36.7%.
For the compound `COC(=O)c1c2c(c(C)[n+]([O-])c1C)C(=O)C=C(NCc1cccc(Cl)c1)C2=O`, the growth is -13.7% (active).
For `COc1ccc(-c2[nH]ncc2Nc2cc(OC)c(OC)c(OC)c2)cc1`, the growth is 35.5%.
Turning to `COc1ccc(-c2nc(Nc3ccc(F)cc3)nc(Nc3ccc4c(c3)nc(C)n4Cc3ccccc3)n2)cc1`, the growth is 23.4%.
With `O=C(N/N=C(\CS(=O)(=O)c1ccccc1)c1cc2ccccc2oc1=O)c1ccccc1`, the growth was 112%.
With `COc1ccc(C(=O)C2=CC(=O)C(=O)C2)cc1OC`, the growth was 103%.
Still for that read-out and setting: the value for `COc1ccc(C(=O)COc2cccc(/C=C3\CSc4ccc(C)cc4C3=O)c2)cc1` was 53.1%; that for `Cc1ccc(S(=O)(=O)N2C/C(=C\c3cc(F)cc(F)c3)C(=O)/C(=C/c3cc(F)cc(F)c3)C2)cc1` was -93.9% (active).
Regarding `Nc1nc(N)c(N=Nc2c(Br)cc(S(N)(=O)=O)cc2Br)c(N)n1`, the growth was 103%.
Take `Cc1ccc(-c2c3c(N)c4c(nc3nc3c2c(C)nn3-c2ccccc2)CCCC4)cc1`: the growth was 90.2%.
As for `COc1cc(-c2nc3ccccc3o2)cc(CN2CCN(c3ccccc3)CC2)c1O`, the growth was 56.4%.
As to `Cc1cccc2c(=O)c3c(sc12)c(NCCNCCO)nc1ccccc13`, the growth is -70.6% (active).
For `Nc1nc2c(s1)CCc1c-2c(Br)n(Cc2ccccc2)c1Br`, the growth was 23.5%.
Still for that read-out and setting: the value for `COC(=O)c1c2c(c(C)[n+]([O-])c1C)C(=O)C=C(NCc1cccc(OC)c1)C2=O` was -60.1% (active); that for `COc1ccc(-c2csc3c2-n2cccc2C3=O)cc1O` was -9.12% (active); that for `COc1ccc(-c2c(-c3cc4c(c(OC)c3OC)OCO4)noc2N)cc1` was 22.2%.
Take `O=C(N/N=C(\CS(=O)(=O)c1ccccc1)c1cc2cc(Br)ccc2oc1=O)c1ccccc1`: the growth was 104%.
As for `Cn1c(=O)c2c(-c3ccccc3F)n(-c3ccc4c(c3)OCO4)cc2n(C)c1=O`, the growth was 85.8%.
For `CN(C)C(=S)SCN1C(=O)c2ccc([N+](=O)[O-])cc2S1(=O)=O`, the growth was 95.7%.
Still for that read-out and setting: the same measure for `Cc1nn(-c2ccccc2)c2nc3nc4c(c(N)c3c(-c3ccc(Cl)cc3)c12)CCCC4`: 80.2%.
Turning to `COc1cc(CNCCN2C(=O)c3ccc4c5c(ccc(c35)C2=O)C(=O)N(CCNCc2cc(OC)c(OC)c(OC)c2)C4=O)cc(OC)c1OC`, the growth is -99.7% (active).
`O=C(O)c1ccccc1Oc1cc(-c2ccco2)nc(OCCBr)n1`: the growth is 96.5%.
Turning to `COc1cc(-c2ccc3cc(OC)c(OC)c(OC)c3c2)cc(OC)c1OC`, the growth is 54.1%.
The same measure, in the same setting: the value for `COc1cccc(-c2ccc3c(c2)C2CCN(Cc4ccccc4)C3C2)c1` (configuration not stated) was 58.4%; that for `COc1ccc(OC2=CC(=O)c3ccc(C)nc3C2=O)cc1` was 74.3%.
Regarding `CC(=O)OC[C@]1(C)C=C2C(=O)[C@](C)(O)C3(CC3)C(C)=C2[C@H]1OC(C)=O`, the growth was 62.3%.

The record behind these values is PubChem BioAssay (NCI).
